Results taken from PubChem BioAssay (NCI).
Compounds without any hit were thinned out: in the full panel of roughly 83,000, 20% have a hit.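 Treatment: one concentration, 48 hours, 96-well format. Scoring: percent growth, with anything below 10 considered active.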 Values without a mark were called inactive. The source made the active and inactive calls.

How the values were obtained:
Test in all cases: NCI-60 one-dose screen, 48 h (100 = growth as untreated, 0 = no growth, -100 = all killed)
Conditions in all cases: 10 µM unless noted
DU-145 prostate = tested on: DU-145 prostate
K-562 leukemia = tested on: K-562 leukemia
MALME-3M melanoma = tested on: MALME-3M melanoma
MDA-MB-231 breast = tested on: MDA-MB-231 breast
RXF 393 renal = tested on: RXF 393 renal
SF-268 CNS = tested on: SF-268 CNS
SF-295 CNS = tested on: SF-295 CNS
SF-539 CNS = tested on: SF-539 CNS
UACC-257 melanoma = tested on: UACC-257 melanoma
M14 melanoma = tested on: M14 melanoma
HCT-15 colon = tested on: HCT-15 colon
HT29 colon = tested on: HT29 colon
SNB-75 CNS = tested on: SNB-75 CNS
SNB-19 CNS = tested on: SNB-19 CNS
PC-3 prostate = tested on: PC-3 prostate
SK-MEL-5 melanoma = tested on: SK-MEL-5 melanoma
UACC-62 melanoma = tested on: UACC-62 melanoma
LOX IMVI melanoma = tested on: LOX IMVI melanoma
SK-MEL-28 melanoma = tested on: SK-MEL-28 melanoma
U251 CNS = tested on: U251 CNS

SMILES	growth (DU-145 prostate)	growth (K-562 leukemia)	growth (MALME-3M melanoma)	growth (MDA-MB-231 breast)	growth (RXF 393 renal)	growth (SF-268 CNS)	growth (SF-295 CNS)	growth (SF-539 CNS)	growth (UACC-257 melanoma)	growth (M14 melanoma)	growth (HCT-15 colon)	growth (HT29 colon)	growth (SNB-75 CNS)	growth (SNB-19 CNS)	growth (PC-3 prostate)	growth (SK-MEL-5 melanoma)	growth (UACC-62 melanoma)	growth (LOX IMVI melanoma)	growth (SK-MEL-28 melanoma)	growth (U251 CNS)
O=C(Nc1ccc2c(c1)-c1ccccc1C2)C1CC(=O)N(c2ccc3c(c2)OCO3)C1 (stereo unspecified)	52.1% [50 µM]	57.5% [50 µM]	58.1% [50 µM]	59.9% [50 µM]	56.6% [50 µM]	69.2% [50 µM]	47% [50 µM]	-60.7% [50 µM] (active)	69.5% [50 µM]	62.7% [50 µM]	89.3% [50 µM]	64.6% [50 µM]	-2.42% [50 µM] (active)	46.4% [50 µM]	33.1% [50 µM]	56% [50 µM]	44.3% [50 µM]	63.1% [50 µM]	33.4% [50 µM]	
COc1ccc(-c2cc(-c3ccc(Cl)cc3)c(C#N)c(=O)n2CCCCC(=O)NO)cc1	78.2%	61.8%	73.3%	52.1%	37.3%	85.2%	90.2%	82.5%	80%	72.6%	20.9%	83.9%	76.7%	78%	70.6%	39.1%	87.1%	-14.3% (active)	79.3%	
O=c1c(/C=C/c2c(O)ccc3ccccc23)nnc2sc(-c3cccc([N+](=O)[O-])c3)nn12	44.1%	50.9%	72.9%	30.8%	74.5%	40.4%	43.8%	53.2%	54.6%	52.3%	29.1%	88.8%	51.7%	50%	52.7%	65.2%	32.5%		54.1%	
O=C(Nc1ncc(Cc2ccc(Cl)cc2)s1)c1ccc2c(c1)OCCO2	16.6%	8.41% (active)	57.8%	10.9%	3.74% (active)	42.9%	11.7%	-4.99% (active)	44.1%	17.3%	8.98% (active)	7.68% (active)	23%	43.4%	30.3%	-21.3% (active)	45.8%	31.3%	76.2%	
C/C(=C(\c1ccc(OCCCN(C)C)cc1)c1ccc(OC(=O)Cc2ccccc2)cc1)c1ccc(Cl)cc1	80.7%	0.63% (active)	87.6%	68.4%	69.7%	77.4%	79.1%	82%	91.5%	7.02% (active)	45.2%	4.56% (active)	77.3%	89.8%	75.9%	82.7%	81.8%	3.29% (active)	76.4%	
C=C(CNCCO)[C@@H]1CC[C@]2(CO)CC[C@]3(C)[C@H](CC[C@@H]4[C@@]5(C)CCC(NCCO)C(C)(C)[C@@H]5CC[C@]43C)[C@@H]12 (stereo partly specified)	79.2%	0.374% (active)	61.8%	51.4%	57.4%	69.1%	80.8%	70.8%	77.9%	14.3%	71.6%	12.7%	66.8%	83.6%	75.2%	65.2%	94.6%		80.7%	
CC(C)=CCC[C@](C)(O)C1CC[C@]2(C)[C@@H]1CC[C@@H]1[C@@]3(C)CC/C(=N\OCCC#N)C(C)(C)[C@@H]3CC[C@]12C (stereo partly specified)	83.9%	67.6%	71.8%	94.1%	109%	87.4%	97.9%	91.9%	86.1%	88.5%	83.4%	65.1%	77.8%	92.4%	62.3%	85.8%	68.9%	89.2%	94.1%	
COc1ccc(NC(=O)CSc2oc(-c3ccccc3)nc2S(=O)(=O)c2ccc(Cl)cc2)c(OC)c1	83.1%	67.4%	57.6%	47.5%	16.3%	47.1%	53.6%	0.354% (active)	40.7%	77.3%	73.7%	70.3%	-1.47% (active)	55.4%	61%	66.3%	41.4%	76.1%	67.1%	
CCCCC/C=C/CCC(=O)N[C@H]1[C@H](Oc2c3cc4cc2Oc2ccc(cc2Cl)[C@@H](O[C@@H]2O[C@H](CO)[C@@H](O)[C@H](O)[C@H]2NC(C)=O)[C@@H]2NC(=O)[C@H](NC(=O)[C@@H]4NC(=O)[C@H]4NC(=O)[C@@H](Cc5ccc(c(Cl)c5)O3)NC(=O)[C@@H](N)c3ccc(O)c(c3)Oc3cc(O)cc4c3)c3ccc(O)c(c3)-c3c(O[C@H]4O[C@H](CO)[C@@H](O)[C@H](O)[C@@H]4O)cc(O)cc3[C@H](C(=O)O)NC2=O)O[C@H](CO)[C@H](O)[C@@H]1O	112%	98.6%	108%	100%	112%	98.5%	94.8%	110%	89.4%	109%	111%	103%	109%		89.9%	108%	96.4%		119%	95.7%
O=C(N/N=C/c1ccccc1Cl)c1ccccc1Nc1ccnc(C(F)(F)F)c1	29.4%	4.98% (active)	5.72% (active)	-17.1% (active)	-13.4% (active)	14.1%	-41.1% (active)	4.39% (active)	-2.5% (active)	23.1%	10.4%	3.22% (active)	-14.5% (active)		2.99% (active)	-50.7% (active)	-32.7% (active)	4.1% (active)	25.7%	3.95% (active)
CCOC(=O)C1=C(c2ccccc2)N=C2N(c3ccccc3)N=C(C(C)=O)N2C1c1ccc(Br)cc1 (stereo unspecified)	101%	86.9%	97.3%	89.2%	66.8%	92.6%	90.3%	96.3%	93.4%	100%	92.2%	85.1%	85.8%		77.6%	94%	72.4%	95.4%	99.9%	98%
